Most compounds without a hit are left out; they make up all but 21% or so of the library.
Gal4-VP16 FLuc = counter-screen for ROR gamma inhibitors: Gal4-VP16 reporter; Drosophila S2 Gal4-VP16 UAS-luciferase, luminescence, 20 h; hit rate 3.5% among 310,000; Potency, µM (titrated, usually from 53.6 µM), without a hit: top-dose activity, negative = inhibition, usual class: inhibitors;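 further: Gal4-VP16 expression switched on by copper sulfate through the metallothionein promoter; potency means the concentration at half of the fitted maximal effect; nearly all actives have a fitted effect of over 50% in size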
ELG1 DNA repair = inhibitors of ELG1-dependent DNA repair in HEK293T cells | AID 504467 | HEK293T ELG1-luciferase reporter, luminescence, 16 h; DNA damage induced by 5-fluorouridine | Potency, µM (top dose mostly 46.1 µM), inactives show at the highest dose activity change, negative = inhibition, hits mostly inhibitors | hit rate 2.3% among 330,000; further: potency means the concentration at half of the fitted maximal effect; nearly all actives have a fitted effect of over 55% in size
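HEK293T cells expressing luciferase-tagged ELG1 (2,000/well) received 5-Fluorouridine plus compound or DMSO for 16 hr at 37 °C. Luciferase was read by ONE-Glo luminescence after 30 min at room temperature.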
IL-1B inflam inh = blocks inflammasome-driven IL-1 beta release; THP-1 LPS/ATP IL-1B secretion, AlphaLISA, 16 h; active compounds read low; activity change, % at 57.5 µM; hit rate 4.7% among 360,000; in the data active means activity change below about -50%; inconclusive means mostly about -30% to -49%
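Secreted IL-1B measured by AlphaLISA bead assay after 16 h compound exposure of THP-1 cells; compounds (final up to 57.5 uM) added 1 h before LPS (250 ng/mL) and ATP (1.25 mM) stimulation; lower signal means less secretion.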
DT40 TDP1 CPT = growth inhibition of DT40 Tdp1-/-;hTDP1 cells with camptothecin (screen for TDP1 inhibitors); AID 686979; chicken DT40 Tdp1-/-;hTDP1 cells + 20 nM CPT, ATP luminescence, 48 h; Potency, µM (highest dose often 46.2 µM), for inactives: at the highest dose activity change, negative = growth inhibition, hits mostly inhibitors; hit rate 12% among 420,000; further: potency means the concentration at half of the fitted maximal effect; nearly all actives have a fitted effect of over 55% in size
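Chicken DT40 Tdp1-/- cells complemented with human TDP1, 400 cells/well, exposed to compounds plus 20 nM camptothecin for at least 48 h at 37 C; viability read as ATP content by CellTiter-Glo luminescence.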
TDP1 cell noCPT = qHTS for Inhibitors of human tyrosyl-DNA phosphodiesterase 1 (TDP1): qHTS in cells in absence of CPT; DT40 Tdp1-/- hTDP1 cells, no CPT, ATP luminescence, 48 h; Potency, µM (titrated, usually from 46.2 µM), for the others: at the top dose activity change, negative = growth inhibition, most hits filed as inhibitors; hit rate 15% among 420,000; AID 686978, 2013; further: potency means the concentration at half of the fitted maximal effect; nearly all actives have a fitted effect of over 55% in size
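Growth of hTDP1-complemented DT40 Tdp1-knockout cells is measured by ATP luminescence after at least 48 hr compound exposure at 37 °C, with DMSO substituting for the 20 nM CPT used in the parallel screen.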
RORgamma inh = blocks mouse ROR gamma transcriptional activity; Drosophila S2 Gal4-RORgamma UAS-luciferase reporter, 20 h; Potency, µM (highest dose often 53.6 µM), for inactives: at the top dose activity change, negative = inhibition, hits mostly inhibitors; hit rate 5.4% among 310,000; AID 2551; further: potency means the concentration at half of the fitted maximal effect; nearly all actives have a fitted effect of over 60% in size
Target sequence (P51450 whole entry, looked up, the tested form may be a part): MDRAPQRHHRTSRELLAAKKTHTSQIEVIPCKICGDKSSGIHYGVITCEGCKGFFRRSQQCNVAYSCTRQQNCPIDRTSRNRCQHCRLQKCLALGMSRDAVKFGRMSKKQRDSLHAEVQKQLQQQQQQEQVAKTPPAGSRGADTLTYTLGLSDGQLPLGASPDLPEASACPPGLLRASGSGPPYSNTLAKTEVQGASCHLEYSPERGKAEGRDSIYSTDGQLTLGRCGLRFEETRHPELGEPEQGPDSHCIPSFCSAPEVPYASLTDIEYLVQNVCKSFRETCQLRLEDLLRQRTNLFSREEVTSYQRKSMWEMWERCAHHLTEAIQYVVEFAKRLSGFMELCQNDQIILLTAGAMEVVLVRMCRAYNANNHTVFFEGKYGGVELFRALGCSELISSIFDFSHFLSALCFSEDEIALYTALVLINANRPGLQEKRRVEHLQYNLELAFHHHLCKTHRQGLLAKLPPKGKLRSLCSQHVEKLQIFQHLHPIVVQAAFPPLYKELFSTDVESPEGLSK
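Stably transfected Drosophila Schneider cells are the test system, with ROR gamma fused to Gal4 and luciferase under UAS control; luminescence is read after 20 hr of 700 uM copper sulfate induction at ambient temperature.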
* marks the source's active call; other numbers are inactive results; ? = inconclusive; nt = no result given; [ ] = dose if it differs, or a comment. Unless noted, the call rests on the fitted dose curve; in most records, active means well fitted curve in the direction sought with a large enough effect; inconclusive means small, poorly fitted or top-dose-only effect, or another doubt; inactive means no such curve, though single readings can be large; an effect the other way counts as inactive or inconclusive. On the % scale 0 is the no-effect control and ±100 the full control effect.

SMILES	Gal4-VP16 FLuc	ELG1 DNA repair	IL-1B inflam inh	DT40 TDP1 CPT	TDP1 cell noCPT	RORgamma inh
CCN(CC)CCOc1c(C)cccc1Cl	-1%	-11%	13	0%	10%	0%
CC1CCC(=NO)C(=NO)C1 (stereo unspecified)	nt	nt	6	0%	-20%	nt
Cc1ccc(NC(=O)Nc2nc3ccc(S(C)(=O)=O)cc3s2)cc1	nt	-4%	2	3%	-5%	nt
Cc1c(C(=O)N2CCCC2)oc2c1-c1[nH]ncc1CC2	22%	?	8	-21%	-28%	?
O=C(CNC(=O)c1ccc(F)cc1)OCc1cc(=O)n2nc(C3CC3)sc2n1	nt	nt	nt	-15%	-1%	nt
COc1cc(/C=C/C(=O)N2CCCN(C(=O)/C=C/c3cc(OC)c(OC)c(OC)c3)CC2)cc(OC)c1OC	25%	16%	-11	2%	?	-7%
O=C(NCc1ccccc1)C(c1cc2ccccc2o1)n1c(=O)c(-c2ccco2)nc2ccccc21 (stereo unspecified)	nt	nt	4	?	?	nt
Cc1cc(OCCCCN2C(=O)NC(C)(C)C2=O)ccc1[N+](=O)[O-]	?	-8%	-10	?	12µM*	?
COc1cc(/C=C/C(=O)Nc2cc(S(=O)(=O)N3CCOCC3)ccc2N2CCCC2)cc(OC)c1OC	6%	?	?	?	?	-14%
Cn1c(=O)c2c(SCC(=O)N3CCN(c4ccccc4)CC3)nc(C3CC3)nc2n(C)c1=O	0%	?	0	13µM*	7.3µM*	6%
COC(=O)c1ccc(NC(=O)Nc2ccc(F)cc2)cc1	3%	?	?	18µM*	13µM*	?
Cc1cccc(N2CCN(C(=O)CC(NC(=O)c3ccccc3Cl)c3ccccc3)CC2)c1C (stereo unspecified)	-16%	-18%	-4	18µM*	?	?
CC(C)=C(NC(=O)c1ccccc1Cl)C(=O)NCCc1nc2ccccc2[nH]1	nt	nt	7	10%	11%	nt
NC(=O)c1cc2ccc(O)cc2oc1=NCc1ccccc1	-16%	9.2µM*	-11	18µM*	?	-7%
Cc1ccc(C2C=CC(C#N)=CN2Cc2ccccc2)cc1 (stereo unspecified)	nt	nt	69	23µM*	?	nt
O=C(CN1CCOCC1)NNC(=O)c1ccc(Cl)cc1	nt	-1%	-2	13%	5%	nt
CCOCCCNC(=O)C(c1ccccc1)N(Cc1ccc2c(c1)OCO2)C(=O)c1ccc(NC(C)=O)cc1 (stereo unspecified)	nt	nt	nt	?	-25%	nt
O=C(NCc1ccccc1C(F)(F)F)c1cccc2c1C(=O)c1ccc(N3CCOCC3)cc1S2(=O)=O	nt	5.2µM*	13	-24%	-14%	nt
O=C(N1CCN(CCO)CC1)N1c2ccccc2C=Cc2ccccc21	6%	1%	14	7%	?	-13%
CCOc1ccc(N=c2cc(-c3ccc(OC)cc3)oc3ccccc23)cc1	2%	?	-14	26µM*	26µM*	-11%
CCOc1ccc(CCNC(=O)c2cn(CC)c3ccc(S(=O)(=O)N4CCCCCC4)cc3c2=O)cc1OCC	nt	nt	nt	?	18µM*	nt
CN(CC(=O)Nc1ccccc1Br)C(=O)c1sccc1-c1ccccc1	nt	-19%	3	?	13µM*	nt
Cc1ccc(-c2csc3ncnc(N4CCN(S(=O)(=O)c5cccs5)CC4)c23)cc1	nt	?	29	?	21µM*	nt
CCOC(=O)C1CCN(c2cc3c(cc2NC(=O)c2ccccc2OCC)n(C)c(=O)n3C)CC1	-14%	?	38	21µM*	5.8µM*	9%
O=C(CSc1ncccn1)NC(=O)Cc1ccccc1	nt	24%	9	0%	0%	nt
SMILES	Gal4-VP16 FLuc	ELG1 DNA repair	IL-1B inflam inh	DT40 TDP1 CPT	TDP1 cell noCPT	RORgamma inh
CCn1c(C(=O)N2CCC(C(=O)NCCCOC)CC2)cc2sccc21	nt	nt	nt	-21%	-12%	nt
CCOc1ccccc1C(=O)Nc1ccc2nc(N3CCN(c4ncccn4)CC3)cc(C)c2c1	nt	nt	?	18µM*	9.2µM*	nt
Cc1cccc(Cc2c(C)nc3c(C(=O)NCc4ccco4)cnn3c2C)c1	?	?	-78*	22µM*	11µM*	30%
Cc1cccn2c(NC(=O)c3cccs3)c(-c3ccccc3)nc12	24%	2%	-6	4%	-20%	3%
CN1CCN(Cc2cc(COCc3ccccc3)c3cccnc3c2O)CC1	1.3µM*	?	-97*	3.3µM*	3.3µM*	2µM*
Cc1cnc(-n2ncc(C(=O)N(C)C3CCOC3)c2C)nc1-c1ccc(F)cc1 (stereo unspecified)	nt	nt	nt	-2%[9.04 µM]	-10%	nt
CC(C)NS(=O)(=O)c1ccc(Oc2ncc(C(F)(F)F)cc2Cl)cc1	1%	-13%	-2	?	?	?
COc1ccccc1N1CCN(S(=O)(=O)c2ccc(F)c(C(=O)Nc3ccc(Cl)cc3C(F)(F)F)c2)CC1	nt	nt	nt	?	21µM*	nt
CC(Sc1ncn[nH]1)C(=O)Nc1cc(C(F)(F)F)ccc1Cl (stereo unspecified)	nt	8%	-18	-1%	-23%	nt
CCCc1cc(C(=O)NNC(=S)NC2CCCCC2)cs1	?	16%	-9	?	?	3.5µM*
CCC(c1nnnn1C(C)(C)CC)N(CCCO)Cc1cc2cc(C)cc(C)c2[nH]c1=O (stereo unspecified)	-8%	0%	?	?	21µM*	-35%
CS(=O)(=O)N1CCC(C(=O)Nc2cccc(C(F)(F)F)c2)CC1	-4%	0%	-12	-2%	-23%	0%
COc1ccc(C2/C=C\CN(C(=O)C3CCCC3)C(C)C(=O)N2Cc2ccc(F)cc2)cc1 (stereo unspecified)	6%	nt	nt	nt	nt	24%
CC(C)CC(=O)NC(=S)Nc1ccc(N2CCOCC2)c(Cl)c1	?	?	8	-19%	?	7.9µM*
COCc1c(C(=O)N2CCC(N(C)C)C2)cnn1-c1ncc2c(n1)-c1ccccc1CCC2 (stereo unspecified)	nt	nt	nt	5%[9.04 µM]	-6%	nt
Cc1ccc(OCCCC(=O)Nc2sc3c(c2C(N)=O)CCC(C)C3)cc1 (stereo unspecified)	nt	nt	nt	-9%	-27%	nt
CSCc1nnc(NC(=O)c2ccc(S(=O)(=O)N(C)C)cc2)o1	5µM*	?	-17	?	?	2µM*
CCn1c(=O)c2sccc2n2c(CCCC(=O)N3CCN(c4cc(Cl)ccc4C)CC3)nnc12	nt	nt	nt	12µM*	8.2µM*	nt
NC(=O)c1cc2ccc(O)cc2oc1=Nc1ccccc1	?	2.3µM*	-19	15µM*	?	-33%
O=c1c2ccccc2[nH]c2ccccc12	20µM*	-14%	-9	8.2µM*	16µM*	?
O=C(CSc1nc2ccccc2c(=O)n1NC(=O)c1ccccc1)c1ccc(Cl)cc1	-1%	?	?	?	?	7%
c1ccc(-c2noc(-c3ccc4c(c3)OCO4)n2)nc1	3.2µM*	?	6	5.2µM*	5.2µM*	3.2µM*
